TEAD-YAP block – TEAD-YAP interaction inhibition; 640,000 compounds, 1.4% hits; inhibition, % at 9.12 µM; HEK-TIYL cells, TEAD-Gal4/YAP UAS-luciferase luminescence; in the data active means inhibition above about 32%;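 further: 0% = median of test compound wells and 100% = reference inhibitor wells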
FBW7 activator – human FBW7 E3 ligase activation, primary screen. Q969H0. AlphaScreen FBW7–phospho-cyclin E peptide binding, activator screen. normalized activity (activation), % at 26.1 µM. 650,000 compounds, 0.13% hits. AID 1259310; in the data active means normalized activity above about 1.9%;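 further: purified mutant Fbw7 with reduced substrate affinity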
MITF primary – blocks human microphthalmia-associated transcription factor; O75030; AlphaScreen MITF homodimerization, bead proximity signal; inhibition, % at 2.6 µM; 650,000 compounds, 0.91% hits; in the data active means inhibition above about 50%;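 further: 0% = vehicle wells with protein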
Target sequence (O75030 whole entry, looked up): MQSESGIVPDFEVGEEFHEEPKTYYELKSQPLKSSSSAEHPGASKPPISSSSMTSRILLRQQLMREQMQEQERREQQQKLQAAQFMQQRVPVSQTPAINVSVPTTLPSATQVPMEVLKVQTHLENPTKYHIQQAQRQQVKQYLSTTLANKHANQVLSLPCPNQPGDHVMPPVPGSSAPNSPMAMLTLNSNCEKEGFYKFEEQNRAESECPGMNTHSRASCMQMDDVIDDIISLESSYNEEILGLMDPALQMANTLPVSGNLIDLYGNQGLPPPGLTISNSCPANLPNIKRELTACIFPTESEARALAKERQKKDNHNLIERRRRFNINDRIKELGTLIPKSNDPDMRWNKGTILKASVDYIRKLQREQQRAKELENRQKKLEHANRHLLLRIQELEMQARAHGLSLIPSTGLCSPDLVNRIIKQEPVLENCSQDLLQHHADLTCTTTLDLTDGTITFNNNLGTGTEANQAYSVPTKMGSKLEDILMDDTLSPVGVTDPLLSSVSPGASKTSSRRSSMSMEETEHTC
GPR151 ag – activators of human GPR151; Q8TDV0; PathHunter beta-arrestin GPR151 cells, luminescence; activation, % at 11.2 µM; 650,000 compounds, 1% hits; AID 1508602; in the data active means activation above about 4.9%;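 further: 0% = median of compound wells and 100% = cells with positive control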
MITF confirm – confirmation of human MITF inhibitors; shares compounds with MITF primary; AlphaScreen MITF homodimerization, biotin/His-MITF beads; inhibition, % at 2.6 µM; 4,700 compounds, 16% hits; AID 1259372;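 active means inhibition above a cutoff derived from the DMSO control wells, cut at about 28% in these data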;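 further: 0% = MITF dimer wells with DMSO only; inhibitors lower the bead chemiluminescence by keeping MITF from dimerizing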
AS interf ctr – optically interferes with AlphaScreen signal | shares compounds with MITF primary | LysRS AlphaScreen counterscreen, signal interference, triplicate | inhibition, % at 2.6 µM | 4,700 compounds, 7.6% hits | AID 1259376;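 active means inhibition above a cutoff derived from the DMSO control wells, cut at about 30% in these data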
* marks the source's active call; other numbers are inactive results. The list is not random: actives were taken first. Their share in the collection is about 3.4%.

For CCOC(=O)CNS(=O)(=O)c1ccc2[nH]cc(C(=O)O)c(=O)c2c1 the results were TEAD-YAP block 2.2, FBW7 activator 0.2, MITF primary 52.4*, GPR151 ag 0.7, MITF confirm 12.7 and AS interf ctr 1.1.
For OCCNc1nc(Nc2cnccn2)nc2c1ncn2-c1ccsc1 the results were TEAD-YAP block 24.8, FBW7 activator -0.1, MITF primary -9.4 and GPR151 ag -1.7.
Screening CC(C)(C)C(=O)c1sc(NCc2ccco2)c(C(N)=O)c1N returned TEAD-YAP block 0.6, FBW7 activator 0.2, MITF primary 13.9 and GPR151 ag -0.1.
Screening CC(C)CC(=O)N1CCN(Cc2ccco2)CC1 returned TEAD-YAP block -3.6, FBW7 activator 0.7, MITF primary 58.5*, GPR151 ag -1.3, MITF confirm 9.4 and AS interf ctr 12.5.
Screening Fc1cccc(CN2CCN(C3CCCCCC3)CC2)c1 returned TEAD-YAP block -2.2, FBW7 activator 0.0, MITF primary 65.9*, GPR151 ag 0.3, MITF confirm 5.8 and AS interf ctr 12.9.
`COc1ccc(CN2CCNC(=O)C2CC(=O)N2CCCO2)cc1C` (stereo not drawn) gave TEAD-YAP block -3.1, FBW7 activator 0.0, MITF primary -2.6 and GPR151 ag -0.6.
Screening COc1cccc(CN2CCN(Cc3cccc(OC)c3OC)CC2)c1OC returned TEAD-YAP block -2.0, FBW7 activator -0.4, MITF primary 74.3*, GPR151 ag 0.4, MITF confirm 6.0 and AS interf ctr 10.3.
`Cc1c(/C=C(\C#N)c2ccccn2)cc(C#N)n1C` gave TEAD-YAP block 1.9, FBW7 activator -0.2, MITF primary -9.7 and GPR151 ag 0.9.
Nc1ccc(-c2nc3cc(N)ccc3o2)c(O)c1 was read as TEAD-YAP block -14.9, FBW7 activator 0.1, MITF primary -4.3 and GPR151 ag -2.8.
Screening C=CCN(CC(=O)N(C)c1ccccc1)S(=O)(=O)c1ccccc1F returned TEAD-YAP block 1.8, FBW7 activator 0.1, MITF primary 3.8 and GPR151 ag -0.3.
For COc1ccc(OC)c(CN2CCC(C(=O)NCC3CCCO3)CC2)c1 (stereo not drawn) the results were TEAD-YAP block 8.1, FBW7 activator 0.1, MITF primary 54.2*, GPR151 ag -0.8, MITF confirm -7.4 and AS interf ctr -0.3.
For COc1cc(OC)c(OC)cc1CN1CCN(Cc2ccc(SC)cc2)CC1 the results were TEAD-YAP block 5.9, FBW7 activator 0.6, MITF primary 52.1*, GPR151 ag -1.4, MITF confirm 4.1 and AS interf ctr -1.9.
For COc1cccc(CN2CCC(N3CCN(c4ccccc4)CC3)CC2)c1OC the results were TEAD-YAP block 5.5, FBW7 activator 0.0, MITF primary 55.5*, GPR151 ag 0.3, MITF confirm -8.5 and AS interf ctr -3.0.
`Fc1ccccc1CN1CCN(CCCc2ccccc2)CC1` gave TEAD-YAP block 4.0, FBW7 activator -0.2, MITF primary 72.8*, GPR151 ag -1.6, MITF confirm 7.7 and AS interf ctr 3.1.
For O=C1CCC(N2CC[C@@H]3CCCC[C@H]3C2)CCN1Cc1cccnc1 (stereo partly drawn) the results were TEAD-YAP block 1.6, FBW7 activator 0.4, MITF primary 12.3 and GPR151 ag -0.4.
For CCOC(=O)C1CCC(CN(Cc2ccccc2C)S(=O)(=O)c2ccc(C(C)(C)C)cc2)CC1 (stereo not drawn) the results were TEAD-YAP block 7.4, FBW7 activator 0.3, MITF primary 3.5 and GPR151 ag 1.2.
Screening C/C(=N\NC(=O)c1cc(-c2cccs2)[nH]n1)c1ccc(O)cc1 returned TEAD-YAP block -6.3, FBW7 activator 0.0, MITF primary -10.5 and GPR151 ag -1.3.
CN(C)CCCNCC(=O)NN(c1ccccc1)c1ccccc1 was read as TEAD-YAP block 2.2, FBW7 activator 0.0, MITF primary 63.6*, GPR151 ag 1.1, MITF confirm -7.2 and AS interf ctr -2.1.
For COc1cc(OC)cc(C(=O)N2CCN(Cc3ccccc3OC)CC2)c1 the results were TEAD-YAP block 3.0, FBW7 activator 0.1, MITF primary 61.2*, GPR151 ag -0.9, MITF confirm 4.8 and AS interf ctr -1.1.
`COCCNCCOc1ccc(Cl)cc1C(C)(C)C` gave TEAD-YAP block 13.4, FBW7 activator 0.3, MITF primary 73.6*, GPR151 ag 0.6, MITF confirm -7.6 and AS interf ctr -5.9.

Assay outcomes from PubChem BioAssay.
